Measured values: the supplement of paper PMC8183993
Where “and” joins values, the source holds several entries; their conditions need not be identical. Equal entries are not always repeated. Structures can show the parent of a compound that is named as a salt. ± gives the standard deviation of the averaged measurements. In all, about 3,200 compounds were measured (“nuclei count (viability) relative to DMSO”: median about 99, lowest 2% from about 16 on). What follows is part of a selection rich in the lowest values, with near analogues and random picks from the rest.

tested on: U2OS; assay: nuclei count (viability) relative to DMSO (% of DMSO); higher = more viable cells; conditions: 10 µM; 24 h
Description: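 Primary image-based screen in U2OS cells: compounds at 10 uM for 24 h, then a 1 h o-propargyl-puromycin (OPP) pulse, click labelling, and high-throughput microscopy. Mean cytoplasmic OPP intensity and nuclei count were normalised to DMSO wells within each plate (DMSO = 100) and averaged over triplicate plates.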

SMILES	nuclei count
Cc1cc(-c2ccccc2)nnc1NCCN1CCOCC1 [Minaprine dihydrochloride]	102
O=C1C(Cl)=C(NCCN2CCOCC2)C(=O)c2ncccc21	5.89
O=C(NCCN1CCOCC1)c1ccc(Cl)cc1 [Moclobemide]	90.8
CCN(CC)c1ccc(/C=N/NC(=O)c2ccc(O)cc2)cc1	89.4
C[N+](C)(C)CC[N+]1(C)Cc2c(Cl)c(Cl)c(Cl)c(Cl)c2C1 [Chlorisondamine diiodide]	90.8
O=C(O)[C@H]1O[C@@H](Oc2cc3oc(-c4ccccc4)cc(=O)c3c(O)c2O)[C@H](O)[C@@H](O)[C@@H]1O [Baicalin]	101
c1cc2c3c(c1)c1c(n3CCNC2)CCCC1 [WAY 629 hydrochloride]	94.2
Cc1cc(O)c2c(c1)C(=O)c1cccc(O)c1C2=O [Chrysophanic acid (Chrysophanol)]	92.5 ± 11
COc1ccc(Cn2ccc3ccc(C(=O)NO)cc32)cc1	101
CCN(CC)Cc1ccc2cc(COC(=O)Nc3ccc(C(=O)NO)cc3)ccc2c1 [ITF2357 (Givinostat)]	14.7
CC(C)[C@H](C(=O)Nc1ccc(C(=O)NO)cc1)c1ccccc1	29.3
Nc1ncnc2c1ncn2[C@@H]1O[C@H](COP(=O)(O)OP(=O)(O)OP(=O)(O)O)[C@@H](O)[C@H]1O [ATP (Adenosine-Triphosphate)]	106
CCN(CC)CCNC(=O)c1c(C)[nH]c(/C=C2\C(=O)Nc3ccc(Cl)cc32)c1C	79.9
CCCS(=O)(=O)c1nc(NC2CC2)cc(-c2ccc3c(ccn3C3CC(C)(C)NC(C)(C)C3)c2)n1	8.4
O=C(NC[C@H](O)CN1CCc2ccccc2C1)c1ccnc(NC2CCC2)c1	102
Cc1ccc(/C=C2\CNC/C(=C\c3ccc(C)cc3)C2=O)cc1	7.58
CC1(C)[C@@H](O[C@H]2O[C@H](C(=O)O)[C@@H](O)[C@H](O)[C@H]2O[C@@H]2O[C@H](C(=O)O)[C@@H](O)[C@H](O)[C@H]2O)CC[C@]2(C)[C@H]3C(=O)C=C4[C@@H]5C[C@@](C)(C(=O)O)CC[C@]5(C)CC[C@@]4(C)[C@]3(C)CC[C@@H]12 [Ammonium Glycyrrhizinate (AMGZ)]	101
CC1(C)[C@@H](O[C@H]2O[C@H](C(=O)O)[C@@H](O)[C@H](O)[C@H]2O[C@@H]2O[C@H](C(=O)O)[C@@H](O)[C@H](O)[C@H]2O)CC[C@]2(C)[C@H]3C(=O)C=C4[C@@H]5C[C@@](C)(C(=O)O)CC[C@]5(C)CC[C@@]4(C)[C@]3(C)CC[C@@H]12 [Glycyrrhizic acid]	101
CC(C)Cc1ccc(C(C)C(=O)NO)cc1 (centres undefined) [Ibuproxam]	95.9
CN(C)c1ccc(C(=C2C=CC(=[N+](C)C)C=C2)c2ccc(N(C)C)cc2)cc1 [Crystal violet]	13
CCOC(=O)Nc1cc(-c2ccc(C)c(NS(C)(=O)=O)c2)nn2c(C)nnc12 [Bromosporine]	74.5
CCCn1c(=O)c2[nH]c(-c3ccccc3)nc2n(CCC)c1=O [1,3-Dipropyl-8-phenylxanthine]	98.9
CC(C)C(=O)SCCCCCCC(=O)Nc1nc(-c2ccccc2)cs1	45.8

SMILES	nuclei count
CCOC(=O)c1cnc2c(cnn2CC)c1NN=C(C)C [Etazolate hydrochloride]	106
Cc1[nH]c(/C=C2\C(=O)Nc3ccc(S(=O)(=O)N(C)c4cccc(Cl)c4)cc32)c(C)c1C(=O)N1CCN(C)CC1	52.4
CN1CCN(C(=O)c2nc3ccc(Cl)cc3[nH]2)CC1	88.3
CN1CCCN(C(=O)c2cccc(-c3ccc(/C=C4/C(=O)Nc5ccc(Cl)cc54)o3)c2)CC1	6.22
CCCNC(=O)N1N=C(c2ccc(N)cc2)c2cc3c(cc2C1C)OCO3 (centres undefined)	93
C[C@H]1O[C@@H](O[C@H]2[C@@H](O)C[C@H](O[C@H]3[C@@H](O)C[C@H](O[C@H]4CC[C@@]5(C)[C@H](CC[C@@H]6[C@@H]5C[C@@H](O)[C@]5(C)[C@@H](C7=CC(=O)OC7)CC[C@]65O)C4)O[C@@H]3C)O[C@@H]2C)C[C@H](O)[C@@H]1O [Digoxin]	14.3
CCN1CCN(c2cc(-c3ccc(F)cc3)c3c(n2)CCCCCC3)CC1 [Blonanserin (Lonasen)]	98.7
C[S+]([O-])c1ccc(-c2nc(-c3ccc(F)cc3)c(-c3ccncc3)[nH]2)cc1 (centres undefined)	96.8 and 103
N=C(NCCCCCCNC(=N)NC(=N)Nc1ccc(Cl)cc1)NC(=N)Nc1ccc(Cl)cc1 [Chlorhexidine]	75.6
CCCCC(CC)CNC(=N)NC(=N)NCCCCCCNC(=N)NC(=N)NCC(CC)CCCC (centres undefined) [Alexidine dihydrochloride]	6.87
Nc1nc(OCc2cc(Br)cs2)c2[nH]cnc2n1 [Lomeguatrib]	102
CC(=O)[C@]1(O)Cc2c(O)c3c(c(O)c2[C@@H](O[C@H]2C[C@H](N)[C@H](O)[C@H](C)O2)C1)C(=O)c1ccccc1C3=O [Idarubicin HCl]	11.6
COc1cccc2c1C(=O)c1c(O)c3c(c(O)c1C2=O)C[C@@](O)(C(=O)CO)C[C@@H]3O[C@H]1C[C@H](N)[C@H](O[C@@H]2CCCCO2)[C@H](C)O1 [Pirarubicin]	33
COc1cccc2c1C(=O)c1c(O)c3c(c(O)c1C2=O)C[C@@](O)(C(=O)CO)C[C@@H]3O[C@H]1C[C@H](N)[C@H](O)[C@H](C)O1 [Doxorubicin hydrochloride]	13 ± 0.18
COc1cccc2c1C(=O)c1c(O)c3c(c(O)c1C2=O)C[C@@](O)(C(=O)CO)C[C@@H]3O[C@H]1C[C@H](N)[C@@H](O)[C@H](C)O1 [Epirubicin HCl]	13.2
COc1cccc2c1C(=O)c1c(O)c3c(c(O)c1C2=O)C[C@@](O)(C(C)=O)C[C@@H]3O[C@H]1C[C@H](N)[C@H](O)[C@H](C)O1 [Daunorubicin HCl (Daunomycin HCl)]	10.2
COc1cccc2c1C(=O)c1c(O)c3c(c(O)c1C2=O)C[C@@](O)(C(C)=O)C[C@@H]3O[C@H]1C[C@H](N)[C@H](O)[C@H](C)O1 [Daunorubicin hydrochloride]	12.3
COc1cccc2c1C(=O)c1c(O)c3c(c(O)c1C2=O)C[C@@](O)(C(=O)CO)C[C@@H]3O[C@H]1C[C@H](N)[C@H](O)[C@H](C)O1 [Doxorubicin (Adriamycin)]	12.7
CCCc1c(OCCCOc2ccc(OCC(=O)O)cc2)ccc(C(C)=O)c1O	108
COc1c(OCCCN2CCOCC2)ccc2c1N=C(NC(=O)c1cnc(N)nc1)N1CCN=C21	93.2
CCOC(=O)[C@H](CCc1ccccc1)N[C@H]1CS[C@H](c2cccs2)CN(CC(=O)O)C1=O [Temocapril HCl]	108
O=C(/C=C/c1c(C(=O)O)[nH]c2cc(Cl)cc(Cl)c12)Nc1ccccc1 [Gavestinel]	93.2
Cn1cnc(N)c2ncnc1-2 [3-Methyladenine]	104

SMILES	nuclei count
Cn1cnc(N)c2ncnc1-2 [3-Methyladenine (3-MA)]	107
OCC1OC(n2cnc3c(NC4CCCC4)nc(Cl)nc32)C(O)C1O (centres undefined) [2-Chloro-N6-cyclopentyladenosine]	93.5
CC/C=C\C/C=C\C/C=C\C/C=C\C/C=C\C/C=C\CCC(=O)O [Docosa-4Z,7Z,10Z,13Z,16Z,19Z-hexaenoic acid]	96.9
CCCOC(=O)c1cc(O)c(O)c(O)c1 [N-Propyl gallate]	82.9
Cc1cc(/C(=C/Nc2ccc(Cl)cc2)C(=O)Nc2ccc(Cl)cc2)on1	102
Cc1sc(N)c(C(=O)c2cccc(C(F)(F)F)c2)c1C	107
N[C@H](C(=O)O)[C@H](OCc1ccccc1)C(=O)O (racemic)	89.6
CC(C)NCCN(C(C)C)S(=O)(=O)c1ccc(Cl)cc1Cl	79.5
CCCCCS(=O)(=O)CCCCCCCCCCn1c(-c2ccc(O)cc2)c(C)c2cc(O)ccc21	105
CN(CCOc1ccc(C[C@H](Nc2ccccc2C(=O)c2ccccc2)C(=O)O)cc1)c1ccccn1	104
Cc1cc(C(=O)NNCc2ccccc2)no1 [Isocarboxazid]	109
CC1(C)OC2=C(C(=O)c3ccccc3C2=O)[C@H](NCc2ccccc2)[C@@H]1O	14.7
CC1(C)S[C@@H]2[C@H](NC(=O)Cc3ccccc3)C(=O)N2[C@H]1C(=O)O [Benzylpenicillin sodium]	98.6
CC1(C)S[C@@H]2[C@H](NC(=O)Cc3ccccc3)C(=O)N2[C@H]1C(=O)O [Benzathine benzylpenicillin]	81.7
C[C@H]1COC2(CCN(c3nc(=O)c4cc(C(F)(F)F)cc([N+](=O)[O-])c4s3)CC2)O1 (racemic) [BTZ043 racemate]	101
Cc1nnc(-c2ccc3occ(-c4ccc([S+](C)[O-])cc4)c3c2)o1 (centres undefined)	112
COc1c(C)cnc(Cn2cnc3c(Cl)nc(N)nc32)c1C	49.7
Cc1cn(CCN2CCN(c3ccccc3-c3cc(C#N)cc(C(=O)NCCCN4CCCC4)c3)CC2)c2ccccc12	22.8
O=C(Nc1cc(C(F)(F)F)cc(C(F)(F)F)c1)c1cc(Cl)ccc1O	78.7
CC(C)C[C@H](NC(=O)N1CCCCCC1)C(=O)N[C@H](Cc1cn(C)c2ccccc12)C(=O)N[C@H](Cc1ccccn1)C(=O)O	100
C[N+](C)([O-])CCNc1ccc(NCC[N+](C)(C)[O-])c2c1C(=O)c1c(O)ccc(O)c1C2=O [Banoxantrone dihydrochloride]	51.2
O=C1c2ccccc2C(=O)c2c(NCCc3ccc(O)cc3)ccc(NCCc3ccc(O)cc3)c21	97.1
O=C1c2c(O)ccc(O)c2C(=O)c2c(NCCNCCO)ccc(NCCNCCO)c21 [Mitoxantrone dihydrochloride]	15.5
